# Rac1 mut GTP: alters GTP binding to activated mutant human Rac1. P63000. GST-Rac1 activated beads, fluorescent GTP binding, flow cytometry; actives lie on both sides; 100% means binding = to untreated wells. percent activity (GTP binding), % at 10 µM. 190,000 compounds, 0.11% hits;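 active = GTP binding at least 20 percentage points away from the 100% baseline, in either direction, so actives lie on both sides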
# HRas wt GTP bind: human HRas wildtype GTP binding, change in either direction; AID 759; GTP binding activity, % at 10 µM; 190,000 compounds, 0.14% hits; GST-Ras wt beads, Bodipy-FL-GTP binding, flow cytometry; actives lie on both sides;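 active = GTP binding activity at least 20% away from the 100% baseline, either lowered as inhibitor or raised as activator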;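 also: 0% = unlabeled GTP competition control and 100% = no-compound control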
# Cdc42 wt: human Cdc42 wildtype GTP binding change, either direction; P60953; GST-Cdc42 beads, Bodipy-GTP binding, flow cytometry; actives lie on both sides; percent activity (GTP binding), % at 10 µM; 190,000 compounds, 0.2% hits;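 active = percent activity GTP binding at least 20 points away from the 100% baseline, either down as inhibitor or up as activator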;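 also: median bead fluorescence of bound Bodipy-FL-GTP at 100 nM; 0% = excess unlabeled GTP control and 100% = no compound control; below 100% means less GTP binding so inhibitor and above means activator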
# Target sequence (P60953 whole entry, looked up): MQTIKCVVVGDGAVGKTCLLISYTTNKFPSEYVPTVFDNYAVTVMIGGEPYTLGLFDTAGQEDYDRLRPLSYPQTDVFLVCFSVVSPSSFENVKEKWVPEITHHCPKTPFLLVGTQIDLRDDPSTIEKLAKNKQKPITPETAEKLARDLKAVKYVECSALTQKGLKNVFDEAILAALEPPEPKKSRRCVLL
# Rab2A wt mod: changes GTP binding to wildtype dog Rab2A, up or down | 190,000 compounds, 0.19% hits | P61105 | GTP binding activity, % at 10 µM | GST-Rab2 wt beads, Bodipy-GTP binding, flow cytometry | AID 760;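 active = GTP binding activity at least 20 points away from 100%, either lowered or raised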;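 also: 0% = beads with excess unlabeled GTP and 100% = no-compound control corrected for plate trend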
# Rac1 wt GTP bind: human Rac1 wildtype GTP binding, inhibitors and activators. GTP binding activity (% of control), % at 10 µM. 190,000 compounds, 0.27% hits. GST-Rac1 beads, fluorescent GTP binding, flow cytometry; actives lie on both sides; 0 = cold GTP competed, 100 = untreated;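 active = GTP binding activity at least 20 points away from the 100% control level, either lower or higher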
# Rab7 wt GTP bind: alters GTP binding to wildtype dog Rab7; 190,000 compounds, 0.055% hits; GST-Rab7 beads, fluorescent GTP binding, flow cytometry; actives lie on both sides; untreated = 100%, excess cold GTP = 0%; GTP binding activity (percent of control), % at 10 µM;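 active = fluorescent GTP binding to Rab7 beads changed by at least 20 points from the 100% baseline, either direction, mostly lower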;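 also: median green fluorescence of bound Bodipy-FL-GTP per Rab7 bead population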
# * hit, by the source's call. Most compounds without a hit are left out; they make up all but 0.4% or so of the library.
SMILES,Rac1 mut GTP,HRas wt GTP bind,Cdc42 wt,Rab2A wt mod,Rac1 wt GTP bind,Rab7 wt GTP bind
Cc1cc(/C=C2\C(=O)NC(=O)N(c3ccc(Cl)cc3)C2=O)c(C)n1-c1sc2c(c1C#N)CCCC2,86.0,94.0,93.0,91.0,99.0,96.0
Cc1nc2c(=O)n(C)c(=O)nc-2n(C)n1,82.0,88.0,77.0*,85.0,106.0,87.0
CN1C2CCC1CC(OC(=O)c1cc(Cl)cc(Cl)c1)C2 (stereo not drawn),95.0,97.0,97.0,97.0,99.0,96.0
Cc1sc(-n2c(C)cc(C=C3C(=O)NC(=O)NC3=O)c2C)c(C#N)c1C,78.0*,85.0,81.0,82.0,79.0*,89.0
CN1C(=O)N(C)C(=O)C2(Cc3c(ccc4ccccc34)N(C)C2)C1=O,79.0*,96.0,86.0,91.0,86.0,96.0
COc1ccc(C(=O)CC2(CC(=O)c3ccc(OC)cc3)C(=O)N(C)C(=O)N(C)C2=O)cc1,94.0,101.0,99.0,99.0,100.0,100.0
CN(C)c1ccc(/C=C/C=C2/C(=O)NC(=O)N(c3ccccc3)C2=O)cc1,77.0*,81.0,74.0*,78.0*,70.0*,86.0
O=C(NC(C(Cl)Cl)N1CCOCC1)c1ccccc1 (stereo not drawn),100.0,99.0,101.0,96.0,102.0,97.0

# Bioassay records (PubChem BioAssay)
